The values below come from PubChem BioAssay (Tox21).

Unmarked numbers belong to inactive results. Inconclusive results are not listed. A call without a number means that no potency is given here. Active and inactive are the calls of the source. Unless noted, calls come from the whole dose curve.

The target of the first test is Thyrotropin-releasing hormone receptor (Homo sapiens) (UniProt P34981). The test is described as follows: qHTS assay to identify small molecule agonists of the thyrotropin-releasing hormone receptor (TRHR) signaling pathway (AID 1346891).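 Note: HEK293 cells expressing TRHR with calcium dye readout.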 The note with it: TRHR-HEK293 calcium fluorescence, agonist mode; series mostly up to 57.6 µM. An outline of the steps: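 Kinetic fluorescence (3 min, 1 s intervals) reported intracellular calcium after compound transfer onto TRHR-Hek293 cells pre-loaded with dye for 2 h at 37 °C.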
Thyrotropin-releasing hormone receptor (Homo sapiens), sequence (P34981 whole entry, looked up): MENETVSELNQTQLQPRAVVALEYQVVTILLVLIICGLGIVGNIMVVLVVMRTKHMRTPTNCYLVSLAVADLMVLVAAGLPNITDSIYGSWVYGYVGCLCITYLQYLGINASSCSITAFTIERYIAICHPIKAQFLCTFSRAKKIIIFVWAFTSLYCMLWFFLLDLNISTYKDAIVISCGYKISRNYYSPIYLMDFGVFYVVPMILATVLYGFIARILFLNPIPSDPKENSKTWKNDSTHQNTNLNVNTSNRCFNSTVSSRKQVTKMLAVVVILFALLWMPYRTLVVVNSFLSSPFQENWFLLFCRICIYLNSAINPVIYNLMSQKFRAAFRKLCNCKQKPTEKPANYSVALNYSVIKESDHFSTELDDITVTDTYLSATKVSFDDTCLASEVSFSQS
In general terms: qHTS replaces the single test concentration by a dilution series.
For the compound `COC(C)(C)OC`, the outcome was inactive.

As to `CCC(Cl)CC(Cl)C(Cl)C(Cl)C(Cl)C(C)Cl` (stereo unspecified), the activation was 0.352% [at 11.8 µM].

As to `COc1ccc(C2C(=O)c3ccccc3C2=O)cc1`, the outcome was inactive.

On to `O=C(O)c1cccc(Oc2ccccc2)c1`, for which the outcome was inactive.

On to `Cc1cc(CCCOc2c(C)cc(-c3noc(C(F)(F)F)n3)cc2C)on1`, for which the outcome was inactive.

`COc1cc(C(C)=O)ccc1OCCCN1CCC(c2noc3cc(F)ccc23)CC1`: the outcome was inactive.

As for `CCc1ccc(C)cc1`, the outcome was inactive.

Take `CO[C@@H]1[C@@H](OC)[C@H](C)[C@@](O)(CC(=O)O)O[C@H]1[C@H](C)[C@H]1O[C@@]2(CC[C@@](C)([C@H]3CC[C@@](C)([C@@H]4O[C@@H]([C@H]5O[C@](C)(O)[C@H](C)C[C@@H]5C)C[C@@H]4OC4C[C@H](OC)[C@@H](OC)[C@H](C)O4)O3)O2)C[C@H](O)[C@H]1C` (stereo partly specified): the result was inactive.

Turning to `Cc1ccc2nc(N)[nH]c(=O)c2c1Sc1ccncc1`, the result was inactive.

`CCOC(=O)N1CCC(Nc2ccc(Cl)cc2N)CC1`: the outcome was inactive.

In the case of `O=P(O)(O)Oc1ccccc1`, the outcome was inactive.

For `CCCCCCCC(=O)Oc1c(Br)cc(C#N)cc1Br`, the outcome was inactive.

Turning to `CCC(C)(C)C(=O)O`, the result was inactive.

As to `CCCc1nc2c(C)cc(-c3nc4ccccc4n3C)cc2n1Cc1ccc(-c2ccccc2C(=O)O)cc1`, the outcome was inactive.

Take `Oc1ccc2c(c1)Cc1ccccc1-2`: the outcome was inactive.

As to `CCN(CC)c1ccc(C(=C2C=CC(=[N+](CC)CC)C=C2)c2ccc(S(=O)(=O)O)cc2S(=O)(=O)[O-])cc1`, the outcome was inactive.

With `O=C(O)CN1C(=O)c2cccc3cccc(c23)C1=O`, the result was inactive.

With `C=C(C)c1ccccc1`, the result was inactive.

On to `CC(=O)c1ccc[nH]1`, for which the outcome was inactive.

As for `CC(C)(O)c1coc(S(=O)(=O)NC(=O)Nc2c3c(cc4c2CCC4)CCC3)c1`, the outcome was inactive.

For `CCOc1ncc(F)c(=O)[nH]1`, the outcome was inactive.

Regarding `CC1CCCO1` (stereo unspecified), the result was inactive.

Turning to `Cc1cccc2sc(N)nc12`, the result was inactive.

In the case of `NC(=O)c1ccccc1[N+](=O)[O-]`, the outcome was inactive.

For `O=C(O)CCC(=O)OC[C@@H](NC(=O)C(Cl)Cl)[C@H](O)c1ccc([N+](=O)[O-])cc1`, the result was inactive.

As for `NC(=O)CCCCC(N)=O`, the result was inactive.

As to `Cc1c[nH]c2ccccc12`, the result was inactive.

For `CC(C)CC(O)CC(C)C`, the outcome was inactive.

`CC(CN(CCN(CC(C)OCCO)CC(C)OCCO)CC(C)OCCO)OCCO` (stereo unspecified): the result was inactive.

Regarding `O=C(c1ccccc1)C1CCC1`, the outcome was inactive.

On to `COc1ccc2nc(S(=O)Cc3ncc(C)c(OC)c3C)[nH]c2c1` (stereo unspecified), for which the outcome was inactive.

With `CC(C)N(C)C`, the result was inactive.

For the compound `O=C1OC(=O)c2c(Br)c(Br)c(Br)c(Br)c21`, the outcome was inactive.

`O=C(CCS)OCC(COC(=O)CCS)(COC(=O)CCS)COC(=O)CCS`: the result was inactive.

In the case of `O=C(O)CCCc1c[nH]c2ccccc12`, the result was inactive.

In the case of `CCCCCc1ccco1`, the result was inactive.

Take `CCCCCCCCCCCC(=O)OCC(O)CO` (stereo unspecified): the result was inactive.

With `CCN(CC)CCNC(=O)c1cc(Cl)c(N)cc1OC`, the outcome was inactive.

Test system in another test: not listed separately
The experiment in a line: Human pregnane X receptor (PXR) small molecule agonists, qHTS cell viability counter screen (AID 1346977; active = well fitted cell-killing curve with a large enough effect in the repeat runs; note: nearly all actives have a fitted effect of over 50% in size; note: potency is the fitted concentration of half-maximal effect). The note with it: PXR-Luc HepG2 viability, CellTiter-Fluor, 24 h; series mostly up to 92.4 µM. The essentials: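 HepG2 cells stably carrying the PXR-Luc reporter are cultured with 5% charcoal-stripped FBS and treated with compounds for 24hr. CellTiter-Fluor is added at 23hr and fluorescence is read after 1hr.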
`COC(C)(C)OC`: the Potency entry was “inactive”.

For the compound `CCC(Cl)CC(Cl)C(Cl)C(Cl)C(Cl)C(C)Cl` (stereo unspecified), the activity change, negative = cytotoxicity was -5.6% [at 19 µM].

As to `COc1ccc(C2C(=O)c3ccccc3C2=O)cc1`, the Potency entry is “inactive”.

Take `O=C(O)c1cccc(Oc2ccccc2)c1`: the Potency entry is “inactive”.

With `Cc1cc(CCCOc2c(C)cc(-c3noc(C(F)(F)F)n3)cc2C)on1`, the Potency result is “inactive”.

With `COc1cc(C(C)=O)ccc1OCCCN1CCC(c2noc3cc(F)ccc23)CC1`, the Potency result is “inactive”.

In the case of `CCc1ccc(C)cc1`, the Potency result is “inactive”.

On to `CO[C@@H]1[C@@H](OC)[C@H](C)[C@@](O)(CC(=O)O)O[C@H]1[C@H](C)[C@H]1O[C@@]2(CC[C@@](C)([C@H]3CC[C@@](C)([C@@H]4O[C@@H]([C@H]5O[C@](C)(O)[C@H](C)C[C@@H]5C)C[C@@H]4OC4C[C@H](OC)[C@@H](OC)[C@H](C)O4)O3)O2)C[C@H](O)[C@H]1C` (stereo partly specified), for which the Potency is 3.35 µM (active).

`Cc1ccc2nc(N)[nH]c(=O)c2c1Sc1ccncc1`: the Potency result is “inactive”.

Regarding `CCOC(=O)N1CCC(Nc2ccc(Cl)cc2N)CC1`, the Potency result was “inactive”.

With `O=P(O)(O)Oc1ccccc1`, the Potency entry is “inactive”.

For `CCCCCCCC(=O)Oc1c(Br)cc(C#N)cc1Br`, the Potency result is “inactive”.

Turning to `CCC(C)(C)C(=O)O`, the Potency entry was “inactive”.

For the compound `CCCc1nc2c(C)cc(-c3nc4ccccc4n3C)cc2n1Cc1ccc(-c2ccccc2C(=O)O)cc1`, the Potency result was “inactive”.

Consider `Oc1ccc2c(c1)Cc1ccccc1-2`, for which the Potency result is “inactive”.

As to `CCN(CC)c1ccc(C(=C2C=CC(=[N+](CC)CC)C=C2)c2ccc(S(=O)(=O)O)cc2S(=O)(=O)[O-])cc1`, the Potency is 15.4 µM (active).

With `O=C(O)CN1C(=O)c2cccc3cccc(c23)C1=O`, the Potency entry was “inactive”.

For `C=C(C)c1ccccc1`, the Potency result is “inactive”.

On to `CC(=O)c1ccc[nH]1`, for which the Potency entry was “inactive”.

As for `CC(C)(O)c1coc(S(=O)(=O)NC(=O)Nc2c3c(cc4c2CCC4)CCC3)c1`, the Potency entry is “inactive”.

Consider `CCOc1ncc(F)c(=O)[nH]1`, for which the Potency result is “inactive”.

As to `CC1CCCO1` (stereo unspecified), the Potency result is “inactive”.

As to `Cc1cccc2sc(N)nc12`, the Potency entry was “inactive”.

For the compound `NC(=O)c1ccccc1[N+](=O)[O-]`, the Potency result was “inactive”.

Regarding `O=C(O)CCC(=O)OC[C@@H](NC(=O)C(Cl)Cl)[C@H](O)c1ccc([N+](=O)[O-])cc1`, the Potency result is “inactive”.

Regarding `NC(=O)CCCCC(N)=O`, the Potency result is “inactive”.

On to `Cc1c[nH]c2ccccc12`, for which the Potency result was “inactive”.

On to `CC(C)CC(O)CC(C)C`, for which the Potency entry is “inactive”.

In the case of `CC(CN(CCN(CC(C)OCCO)CC(C)OCCO)CC(C)OCCO)OCCO` (stereo unspecified), the Potency result is “inactive”.

With `O=C(c1ccccc1)C1CCC1`, the Potency entry was “inactive”.

For `COc1ccc2nc(S(=O)Cc3ncc(C)c(OC)c3C)[nH]c2c1` (stereo unspecified), the Potency entry was “inactive”.

For `CC(C)N(C)C`, the Potency entry was “inactive”.

With `O=C1OC(=O)c2c(Br)c(Br)c(Br)c(Br)c21`, the Potency entry was “inactive”.

With `O=C(CCS)OCC(COC(=O)CCS)(COC(=O)CCS)COC(=O)CCS`, the Potency result was “inactive”.

As to `O=C(O)CCCc1c[nH]c2ccccc12`, the Potency entry was “inactive”.

Take `CCCCCc1ccco1`: the Potency entry was “inactive”.

For the compound `CCCCCCCCCCCC(=O)OCC(O)CO` (stereo unspecified), the Potency entry was “inactive”.

Regarding `CCN(CC)CCNC(=O)c1cc(Cl)c(N)cc1OC`, the Potency entry was “inactive”.
